Screening results (PubChem BioAssay)
RE007 growth inh: less growth of the S. pombe RE007 Vpr strain; S. pombe RE007 Vpr strain, BacTiter-Glo ATP luminescence, 24 h; actives 0.21% (n = 360,000); Potency, µM (series often up to 92.2 µM), without a hit: top-dose activity change, negative = less growth, actives largely listed as inhibitors; active = well fitted falling curve with a large enough effect; inconclusive = small, poorly fitted or top-dose-only effect; inactive = no such curve, though single readings can be large or run the other way; also: potency is read from the fitted curve at half-maximal effect; % is scaled to controls: 0 for no effect and ±100 for the full control effect; nearly all actives have a fitted effect of over 50% in size
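Fission yeast strain RE007, carrying one chromosomally integrated HIV-1 vpr copy, was seeded at OD 0.01 in PMG+AL medium with 23 nL pinned compound. After 24 h at 30 °C and 99% humidity, viability was read by BacTiter-Glo luminescence.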
Cycloheximide cs: counter-screen hit for Shiga toxin inhibitors, cycloheximide. max response, %. cell reporter, cycloheximide protein synthesis inhibition counterscreen. actives 12% (n = 300,000); in the data active = max response mostly above about 13%, no sharp cut-off; inactive = mostly below about 14%; also: read at 38.3 µM for the half of the compounds with a filed dose; 0% is about no effect
Giardia FBPA inh: blocks Giardia fructose-bisphosphate aldolase activity; purified Giardia FBPA; Potency, µM (series often up to 59.6 µM), without a hit: at the top dose activity, negative = inhibition, usual class: inhibitors; actives 0.71% (n = 290,000); also: potency is read from the fitted curve at half-maximal effect; % is scaled to controls: 0 for no effect and ±100 for the full control effect; nearly all actives have a fitted effect of over 55% in size
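Giardia FBPA (40 nM reagent) was preincubated 10 min at RT with compound (up to 57.5 uM final), then substrate plus GAPDH/TPI/NAD/arsenate coupling system with diaphorase/resazurin was added; resorufin fluorescence (525/598 nm) was read after 20 min.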
LmPK inhibitor: LmPK (Leishmania mexicana) enzyme inhibition. Q27686. Potency, µM (series often up to 57.5 µM), inactives show at the highest dose activity change, negative = inhibition, most hits filed as inhibitors. actives 0.37% (n = 290,000). purified LmPK, Kinase-Glo ATP luminescence, 1 h; also: potency is read from the fitted curve at half-maximal effect; % is scaled to controls: 0 for no effect and ±100 for the full control effect
Target sequence (Q27686 whole entry, looked up): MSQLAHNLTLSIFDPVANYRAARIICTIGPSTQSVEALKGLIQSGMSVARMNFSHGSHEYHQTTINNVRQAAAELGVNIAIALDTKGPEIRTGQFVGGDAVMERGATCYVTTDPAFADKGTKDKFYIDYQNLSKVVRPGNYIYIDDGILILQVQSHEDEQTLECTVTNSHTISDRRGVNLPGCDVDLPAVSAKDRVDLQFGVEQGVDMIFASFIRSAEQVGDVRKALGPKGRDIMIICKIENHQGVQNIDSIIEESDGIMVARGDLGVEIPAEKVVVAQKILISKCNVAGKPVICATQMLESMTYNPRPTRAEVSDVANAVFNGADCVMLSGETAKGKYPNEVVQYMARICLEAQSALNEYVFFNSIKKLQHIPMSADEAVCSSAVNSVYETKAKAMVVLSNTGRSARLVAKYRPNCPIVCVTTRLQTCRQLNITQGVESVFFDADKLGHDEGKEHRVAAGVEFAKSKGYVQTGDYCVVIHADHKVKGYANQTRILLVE
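Kinase-Glo luminescence read after 1 h RT reaction of 0.1 nM LmPK with 0.5 mM PEP and 0.1 mM ADP. Activity scaled between uninhibited and enzyme-free controls.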
Tb PYK inh: T. brucei pyruvate kinase inhibition; TbPYK enzyme, Kinase-Glo Plus ATP luminescence, 45 min; Potency, µM (highest dose often 76.8 µM), for the others: at the top dose activity, negative = inhibition, hits mostly inhibitors; actives 0.12% (n = 410,000); AID 624173; also: potency is read from the fitted curve at half-maximal effect; % is scaled to controls: 0 for no effect and ±100 for the full control effect; nearly all actives have a fitted effect of over 50% in size
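Enzyme and substrate buffer are dispensed first and compound is pin-transferred. ADP at 130 uM final then starts the reaction, which runs 45 min at room temperature. Detection reagent is added for 10 min before luminescence is imaged.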
Shiga toxin inh: inhibitors of Shiga toxin in Vero cells; Vero cells, Shiga toxin protein synthesis inhibition reporter; inhibition, % at 38.7 µM; actives 9.2% (n = 290,000); AID 2315; in the data active = inhibition mostly above about 28%, no sharp cut-off; inactive = mostly below about 43%; also: 0% is about no effect
Numbers without * were called inactive; ? = inconclusive; . = no result given; + = active, no number; [ ] = remark or other dose. This excerpt belongs to a sample that is enriched for hits. Unless noted, calls follow the shape of the dose curve; as a rule, active = well fitted curve in the direction sought with a large enough effect; inconclusive = small, poorly fitted or top-dose-only effect, or another doubt; inactive = no such curve, though single readings can be large; an effect the other way counts as inactive or inconclusive.

SMILES	RE007 growth inh	Cycloheximide cs	Giardia FBPA inh	LmPK inhibitor	Tb PYK inh	Shiga toxin inh
Cc1ccc(OCC(=O)Nc2ccc(-c3nc4ccc(C)cc4o3)cc2)cc1	.	34.1*	.	.	-0.8%	79.9*
Cc1ccccc1/C=C1\CCCc2ccccc2C1=O	-15.6%	44.8*	-1.7%	?	-16.0%	80.2*
CCOC(=O)c1ccc2ncc(C(=O)OCC)c(NCc3ccco3)c2c1	-3.4%	26.7*	-15.8%	7.2%	3.3%	12.7
CC(C)CNC(=O)c1oc2ccccc2c1COc1ccccc1	-17.0%	-5.2	-1.7%	-1.2%	-6.4%	-11.6
Cc1ccc(CNC(=O)C2CCN(C(=O)c3ccc(-n4ccc5ccccc54)s3)CC2)cc1	.	.	.	.	-5.8%	.
CCOc1ccc(NC(=O)CC(=O)Nc2ccc(OCC)cc2)cc1	10.7%	12.2	-2.2%	-7.2%	-4.5%	66.6*
S=C(Nc1cccc2ccccc12)NC1CCCCC1	-6.2%	40.3*	?	4.4%	0.5%	50.8*
O=c1c(-c2cc(F)cc(F)c2)nc2cnc(N3CCOCC3)nc2n1C[C@H]1CCCO1	.	.	2.2%	.	.	.
COc1ccc(C(=O)O/N=C(\N)Cc2cccs2)cc1OC	-7.2%	-4.5	.	-0.6%	0.8%	-19.3
CCOC(=O)N1CCN(CC(=O)NC(=O)Nc2ccc3c(c2)OCCO3)CC1	3.6%	.	.	.	-8.7%	.
CCN(CC)c1ccc(/C=N/NC(=O)c2ccc(O)cc2)cc1	.	49.1*	-6.8%	.	.	116.2*
Cc1cccc(Nc2nc(NCc3ccco3)c3ccccc3n2)c1	-1.8%	11.1*	?	0.3%	-1.1%	23.3
O=C(O)C(Cc1cccs1)c1cccs1 (configuration not stated)	-5.0%	.	.	.	14.6%	.
N#Cc1nc(-c2ccc(OCc3ccccc3)cc2)oc1NCCCn1ccnc1	0.0%	-1.1	7.4%	11.8%	-4.1%	11.3
CCN(CC)c1ccc(/C=N/NC(=O)OC(C)(C)C)cc1	5.3%	34.0*	-0.4%	5.7%	-1.5%	85.5*
CCOc1ccccc1NC(=O)COn1nnc2ccccc21	-14.1%	16.8*	-0.7%	1.8%	-1.9%	37.5
CCNC(=O)c1c(C)[nH]c(C(=O)OCC)c1C	8.6%	-3.6	1.3%	5.3%	3.1%	23.0
Cc1cc(-c2ccc(Cl)cc2Cl)c(C#N)c(=O)[nH]1	10.1%	21.0*	-2.8%	-0.6%	-17.9%	43.8*
COc1ccc(C2=NOC(C(=O)N3CCN(c4ccccc4OC)CC3)C2)cc1 (configuration not stated)	2.4%	-5.1	1.1%	0.0%	-1.5%	-11.4
Brc1ccc(-c2csc(NNC3=NCCCCC3)n2)cc1	32.3%	24.9*	?	4.8%	-7.4%	42.4
Cc1noc(NS(=O)(=O)c2ccc(N/C=C/C(=O)c3ccc(F)cc3)cc2)c1C	-6.5%	32.7*	18.4%	2.1%	-1.0%	68.8*
COC(=O)Cc1n[nH]c(=O)c2ccccc12	-9.1%	-4.6	4.3%	-1.5%	-3.2%	-26.1
CN1C(=O)c2c(sc3c2CCCC3)NC1c1ccccc1O (configuration not stated)	.	18.9*	?	0.7%	.	48.7*
O=C(Nc1ccc(F)c(Cl)c1)c1cccnc1	-28.4%	13.7*	4.3%	-2.5%	-16.8%	7.0
CCc1ccc(/C=N/NC(=O)c2cc(C)on2)s1	3.2%	35.3*	-0.1%	0.6%	-8.1%	+
SMILES	RE007 growth inh	Cycloheximide cs	Giardia FBPA inh	LmPK inhibitor	Tb PYK inh	Shiga toxin inh
CCc1ccc(-c2ccc(C(=O)O)cc2)nc1	-0.5%	37.9*	17.3%	?	?	37.3
Cn1c(SCC(=O)Nc2nccs2)nnc1C1CC1	-10.5%	1.8	-26.9%	6.2%	0.6%	-4.1
CCOc1cc(/C=N/Nc2cccc(C(=O)O)c2)ccc1OC(=O)c1ccccc1	-12.1%	61.5*	6.2%	2.5%	-3.3%	185.7*
CCN(CC)S(=O)(=O)c1cccc(C(=O)NC(C(=O)Nc2nnc(C3CC3)s2)C(C)C)c1 (configuration not stated)	3.2%	7.0	1.0%	2.5%	0.3%	3.0
CCOC(=O)c1ccc(N2Cc3ccccc3C2=NC(=O)c2cccc([N+](=O)[O-])c2)cc1	0.7%	.	.	.	-0.9%	.
Cc1ccc2c(c1)COc1c3ccc(C(=O)N[C@@H](CO)C(C)C)cc3nn1-2	0.1%	55.2*	15.6%	3.1%	-6.9%	74.5*
CC(C)N(Cc1cnn(C)c1)Cc1nc(COc2ccccc2)no1	0.5%	-4.8	0.2%	-0.4%	4.2%	-10.8
CCCc1c(C(=O)N/N=C/c2sccc2C)nnn1-c1nonc1N	1.9%	7.6	-1.3%	-0.9%	-6.2%	-8.8
CCCCc1ccc(NC(=O)C2(C)Cc3ccccc3C(=O)O2)cc1 (configuration not stated)	.	.	.	.	-1.3%	.
COC(=O)c1ccc(-c2ccc(OC)c(C3C4C=CCC(C)C4C(=O)N3Cc3ccccc3)c2)cc1 (configuration not stated)	.	-1.1	0.7%	.	.	22.1
Cc1ccccc1C(=O)N/N=C/c1ccc([N+](=O)[O-])s1	-27.9%	-10.3	-1.9%	3.4%	-2.8%	-16.4
O=C(NC1CCN(Cc2ccccc2)CC1)c1ccc(Cn2c(=S)[nH]c3ccc(N4CCOCC4)cc3c2=O)cc1	3.2%	32.3*	-25.6%	0.5%	-7.5%	54.8*
COc1ccc(NC(=O)c2cccs2)c([N+](=O)[O-])c1	-9.9%	37.5*	2.6%	-5.9%	-5.7%	80.3*
Cc1ccc(S(=O)(=O)NCCCCCC(=O)Nc2c(C)n(C)n(-c3ccccc3)c2=O)cc1	-3.4%	-0.5	2.7%	1.6%	4.6%	15.6
O=C(c1ccc2c(=O)n(Cc3ccc(Cl)cc3)c(=S)[nH]c2c1)N1CCOCC1	1.1%	26.5*	?	1.5%	-26.1%	22.9*
CCOC(=O)c1ccc2ncc(C(=O)OCC)c(NCCCN3CCOCC3)c2c1	-21.2%	1.8	-0.2%	2.5%	-14.1%	-1.9
Cc1cccc(NS(=O)(=O)c2ccc(C(=O)N3CCCCCC3)cc2)c1C	-5.2%	.	.	.	-5.3%	.
Cc1c(C)c(C)c2[nH]c(-c3ccc4c(c3)OCO4)nc2c1C	-18.1%	26.9*	-2.2%	9.5%	-10.1%	68.0*
Cc1ccc2nc(C(=O)N3CCCC(Nc4ccc(F)cc4)C3)cn2c1 (configuration not stated)	-11.3%	28.3*	.	-6.9%	4.4%	81.0*
